Screening results from PubChem.
An excerpt weighted towards active compounds, which were near 2.6% of everything screened.
HSP90 refold inh – inhibitors of HSP90 luciferase refolding in rabbit reticulocyte lysate; luciferase refolding luminescence, 3 h; inhibition, % at 5.6 µM; 290,000 tested, 0.91% active; AID 1789;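 active = inhibition above the screen-wide mean plus 3 SD, computed separately per campaign, cut at about 16% in these data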;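 also: inhibitors lower the luminescence because luciferase stays unfolded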
EBV LMP1 NFkB – Epstein-Barr LMP1 NF-kappaB reporter inhibition. LMP1-induced NF-kappaB luciferase reporter cells, luminescence. inhibition, % at 12.5 µM. 350,000 tested, 0.69% active. AID 504558; in the data active = inhibition above about 41%
TROY NFkB inh – blocks TROY-dependent signaling in reporter cells; Q293 LMP1-TROYcd NF-kB luciferase reporter, 4 h; inhibition, % at 10 µM; 360,000 tested, 0.98% active; AID 1347056;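 active = compounds whose plate-normalised and pattern-corrected inhibition of the luciferase reporter signal at the single screening dose is 50% or more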
LGR2 antag – inhibitors of bursicon-induced Drosophila LGR2 receptor cAMP signaling; HEK293 LGR2, CRE-luciferase, bursicon-stimulated, 4 h; inhibition, % at 9.99 µM; 380,000 tested, 0.35% active; AID 720647;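 active = drop in luminescence signal, shown as inhibition above about 50% in the replicate tests, limit read from the data, passing the limit was not always enough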;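 also: agonist challenge used bursicon conditioned medium at about half maximal strength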
TWEAK Fn14 block – blocks TWEAK-Fn14 interaction in a reporter cell assay. inhibition, % at 10 µM. TWEAK-stimulated Fn14 reporter cells, luciferase luminescence, 8 h. 360,000 tested, 2% active. AID 1159606; in the data active = inhibition above about 50%
aDG glyco up – alpha-DG glycosylation activation; Pro5-aDG cells, alpha-DG glycosylation AlphaScreen (IIH6); 0% Pro5, 100% B10-LARGE cell signal; 360,000 tested, 0.22% active; activation, % at 10 µM;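 active = activation of at least 8% versus controls, or a plate z-score of at least 8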;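 also: Pro5 are CHO cells carrying HIG-tagged alpha-DG that lacks glycosylation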
Of the large screens only hits and unclear results are named; the others gave an inactive call; ! = not confirmed by another sample.

CC(=O)Cn1ncc(Br)c(Br)c1=O	TROY NFkB inh 64.8, LGR2 antag 106.1, TWEAK Fn14 block 86.1
C=C(C)C(=O)Oc1ccc(N=Nc2ccc(C)cc2)ccc1=O	TWEAK Fn14 block 59 (no result: HSP90 refold inh, EBV LMP1 NFkB)
O=C(NCCC1=CCCCC1)c1ccc(F)cc1	HSP90 refold inh 38.3, TWEAK Fn14 block 53.8
O=C(C[C@@H]1CC[C@@H]2[C@H](COC[C@H](O)CN2Cc2cccc(C(F)(F)F)c2)O1)NCc1ccccc1	none (no result: HSP90 refold inh, EBV LMP1 NFkB, TROY NFkB inh, TWEAK Fn14 block, aDG glyco up)
NC(=O)c1c(NC(=O)c2ccccc2)sc2c1CCc1ccccc1-2	TWEAK Fn14 block 56
Cc1ccc(C(=O)Nc2cccc(C(F)(F)F)c2)cc1Nc1cnccn1	none (no result: HSP90 refold inh)
Cn1c(=O)c(Cc2ccccc2)c(O)c2ccccc21	none
O=C(Nc1nnc(-c2ccccc2)o1)NC1CCCCC1	EBV LMP1 NFkB 68 (no result: LGR2 antag)
CCCCN(CCCNC(=O)c1ccc2c(c1)NC(=O)CN2C)c1ccccc1	TROY NFkB inh 90, LGR2 antag 91, TWEAK Fn14 block 108 (no result: HSP90 refold inh)
CC(=O)c1cccc(S(=O)(=O)N2CCC(C(=O)Nc3cccc(C(=O)NC4CC4)c3)CC2)c1	TROY NFkB inh 62 (no result: HSP90 refold inh)
CCN(CC)C(=O)C1c2ccccc2Oc2ccccc21	TWEAK Fn14 block 61
COc1ccc(-c2csc(NC(=O)CSc3nc4ccccc4c(=O)[nH]3)n2)cc1	none
S=c1nccc(-c2ccc3c(c2)CCO3)[nH]1	none
CCN(CC)CCN1C(=O)c2ccccc2NC1c1ccc(F)cc1 (stereo not drawn)	none
Cc1ccc(NS(=O)(=O)c2ccc(Cl)c(C(=O)Nc3ccccc3-c3nc4ccccc4[nH]3)c2)cc1C	TWEAK Fn14 block 91
Cc1noc(C)c1S(=O)(=O)Nc1ccc2c(c1)C(=O)N([C@@H](C)CO)C[C@H](C)[C@H](CN(C)C(=O)Cc1ccccc1)OCCCC[C@H](C)O2	none (no result: HSP90 refold inh, EBV LMP1 NFkB, TROY NFkB inh, TWEAK Fn14 block, aDG glyco up)
O=C(C1CCOCC1)N1CC(=O)N2[C@H](C1)[C@@H](c1ccc(/C=C/c3ccccc3)cc1)[C@@H]2CO	none (no result: HSP90 refold inh, EBV LMP1 NFkB, TROY NFkB inh, TWEAK Fn14 block, aDG glyco up)
C[C@H](CO)N1C[C@H](C)[C@H](CN(C)Cc2ccc(C(=O)O)cc2)Oc2c(NS(=O)(=O)c3cn(C)cn3)cccc2C1=O	none (no result: HSP90 refold inh, EBV LMP1 NFkB, TROY NFkB inh, TWEAK Fn14 block, aDG glyco up)
C[C@@H]1CN([C@H](C)CO)C(=O)Cc2cc(NC(=O)Cn3cnnn3)ccc2O[C@H]1CN(C)C(=O)Nc1cccc2ccccc12	none (no result: HSP90 refold inh, EBV LMP1 NFkB, TROY NFkB inh, TWEAK Fn14 block, aDG glyco up)
O=C(Nc1ccccc1)N1CCNCC1	TROY NFkB inh 90
CCC(C(=O)OCC(=O)C1(O)CCC2C3CCC4=CC(=O)CCC4(C)C3C(O)CC21C)C(C)C (stereo not drawn)	none (no result: HSP90 refold inh)
CN(C)c1ccc(C2NC(=O)c3ccccc3N2)cc1 (stereo not drawn)	LGR2 antag 54, TWEAK Fn14 block 62
O=C(C[C@H]1C[C@@H]2c3cc(NC(=O)C4CCOCC4)ccc3O[C@@H]2[C@H](CO)O1)NCc1ccncc1	none (no result: HSP90 refold inh, EBV LMP1 NFkB, TROY NFkB inh, TWEAK Fn14 block, aDG glyco up)
COc1cc(/C=C(\C#N)c2nc3ccc(C)cc3[nH]2)cc([N+](=O)[O-])c1O	TWEAK Fn14 block 51
CCC(=O)NC(=S)Nc1ccc(NC(=O)c2cccnc2)cc1	TWEAK Fn14 block 72
C[C@@H](NC(=O)c1coc(=O)c(Br)c1)c1ccccc1	TWEAK Fn14 block 87 (no result: LGR2 antag)
O=C(/C=C/c1ccccc1)Nc1ncn[nH]1	TWEAK Fn14 block 70
COc1ccc(OC)c2[nH]c(=O)c(CCNC(=O)c3ccc(S(=O)(=O)N4CCCCC4)cc3)cc12	none
CCNS(=O)(=O)c1ccc(NC(=O)c2cccnc2)cc1	aDG glyco up 17
C[C@H](NC(=O)C[C@H]1C=C[C@H](NS(=O)(=O)c2cccc(F)c2)[C@H](CO)O1)c1ccccc1	none (no result: HSP90 refold inh, EBV LMP1 NFkB, TROY NFkB inh, TWEAK Fn14 block, aDG glyco up)
Cc1ccc(N(C)S(=O)(=O)c2cccc(C(=O)Nc3nc4ccccc4[nH]3)c2)cc1	TWEAK Fn14 block 54
O=C(C[C@H]1C[C@@H]2c3cc(NS(=O)(=O)c4ccc(F)cc4)ccc3O[C@@H]2[C@H](CO)O1)NC1CCCCC1	none (no result: HSP90 refold inh, EBV LMP1 NFkB, TROY NFkB inh, TWEAK Fn14 block, aDG glyco up)
O=C(CC(c1ccccc1)c1ccccc1)Nc1ccncc1	none
Clc1cccc(Cc2c(-c3ccco3)nc3ccc(Cl)cn23)c1	TWEAK Fn14 block 64 (no result: HSP90 refold inh, EBV LMP1 NFkB)
COc1ccc(CN(C(=O)CSc2nnc(-c3c[nH]c4ccccc34)o2)c2ccc(F)cc2)cc1OC	TWEAK Fn14 block 72 (no result: LGR2 antag)
COc1cc(NC(=O)c2cnc(N)o2)cc(C(=O)Nc2cccc(C(F)(F)F)c2)c1	TWEAK Fn14 block 57! (no result: HSP90 refold inh)
C=CCSc1nccc(-c2cc(Cl)sc2Cl)n1	EBV LMP1 NFkB 84 (no result: LGR2 antag)
O=C(Nc1ccc(N2CCN(c3ccc(O)cc3)CC2)cc1)Oc1ccccc1	none
Clc1ccc(C2=Nn3c(nnc3-c3n[nH]c4c3CCC4)SC2)cc1	TWEAK Fn14 block 55 (no result: LGR2 antag)
